Out of some 420,000 compounds screened, about 50,000 (12%) were called active. Entries that show only a call come without a potency. Not shown: some 26% with an inconclusive outcome. Only a selection was taken, and actives are over-represented in it overall. Unmarked numbers belong to inactive results. Calls come from the whole dose curve; as a rule, active = well fitted inhibition curve with a large enough effect; inconclusive = small, poorly fitted or top-dose-only effect; inactive = flat fitted curve, though single readings scatter.
Potency is the fitted concentration of half-maximal effect.

This test in a line: qHTS for Inhibitors of human tyrosyl-DNA phosphodiesterase 1 (TDP1): qHTS in cells in presence of CPT. Note: nearly all actives have a fitted effect of over 55% in size. The following applies: chicken DT40 Tdp1-/-;hTDP1 cells + 20 nM CPT, ATP luminescence, 48 h; series mostly up to 46.2 µM. The text has this:
Human tyrosyl-DNA phosphodiesterase 1 (TDP1) is a novel repair gene, and we propose to use it as a new target for anticancer drug development. TDP1 is not an essential protein, but under treatment with topoisomerase I poison (camptothecin: CPT), TDP1 works as a critical factor for cell survival. To directly identify novel TDP1 inhibitors active in a cellular environment, we have knocked-out the Tdp1 gene in chicken DT40 cells (Tdp1-/-) and generated a complemented counterpart cells that contains a stable transfection of the human TDP1 gene (Tdp1-/-;hTDP1 cells). For the primary screen, Tdp1-/-;hTDP1 cells will be exposed to small molecules in the presence or absence of CPT, and their growth kinetics will be evaluated after 48 hours by measuring ATP activity. […] The hit compounds will then be evaluated in the presence or absence of CPT using Tdp1-/- cells. […] In tertiary assays, biochemical gel-based assays will be used to assess whether the hit compounds specifically target TDP1. To this end, we have screened this cell line against the MLSMR in two primary screens. In one screen we add CPT and in the other we screen in the absence of CPT; this AID represents the screen where CPT was present. NIH Chemical Genomics Center [NCGC] NIH Molecular Libraries Probe Centers Network [MLPCN] MLPCN Grant: MH095538 Assay Submitter (PI): Yves Pommier, NCI
DT40-hTDP1 cells with 20 nM Camptothecin (add 20 microL of 1 mM CPT stock in 1 L of cell culture medium) were dispensed at 400 cells/5microL/well in tissue culture treated 1536-well white wall/solid bottom assay plates (Greiner Bio-One North America, NC, U.S.A.) using a Multidrop Combi 8 channel dispenser (Thermo Fisher, Waltham, MA, USA). 23 nL compounds and controls were transferred using the pin tool (Kalypsys, San Diego, CA, USA) to the assay plates. The assay plates were then incubated at 37 masculineC for a minimum 48 hr. Three microL of Cell Titer Glo solution was added to the plates and incubated at RT in dark for 30 min. Luminescence was read using ViewLux (Perkin Elmer) with 1 sec exposure slow speed, high gain and 2x binning.
Regarding `CCN(CC(=O)NCc1ccc(F)cc1)S(=O)(=O)c1ccc(Cl)s1`, the Potency entry is “inactive”.
Under `Cc1ccc(C)c2sc(NC(=O)c3ccc(S(=O)(=O)N4CCCC4)cc3)nc12` stands 29.1 µM (active); under `Cc1ccc(C2SCC(=O)N2c2ccccc2)cc1` (centres undefined), “inactive”; under `CC1CCCN(Cc2c(O)ccc3c(=O)c(Oc4ccc(C(C)(C)C)cc4)c(C(F)(F)F)oc23)C1` (centres undefined), “inactive”.
For `NC(=S)NN=Cc1ccc(OC(=O)COc2cc(Cl)c(Cl)cc2Cl)cn1`, the Potency is 6.51 µM (active).
Under `CCN(CC)C(CNC(=O)CSc1nnnn1-c1cccc(F)c1)c1ccco1` (centres undefined) stands “inactive”.
Under `COc1ccccc1-n1c(C)nc2cc(C(=O)NCc3ccc4c(c3)OCO4)ccc21` stands “inactive”.
Take `COc1cc(SC)ccc1C(=O)NCCOc1ccccc1Cl`: the Potency result is “inactive”.
Then `Cc1ccc(C(=O)O/N=C(\N)c2ccccn2)cc1Cl`, with “inactive”; and `Cc1ccccc1-n1nnnc1SCCCC(=O)c1ccc(F)cc1`, with “inactive”.
Then `COCC1CCN(C(=O)C2CCC(=O)N(CC3CCCCC3)C2)CC1` (centres undefined), with “inactive”; and `CC(C)(C)N1C(=O)c2c(C(=O)OCc3ccccc3)[nH]c(-c3ccccc3)c2C1=O`, with “inactive”; and `O=S(=O)(Nc1ncnc2sccc12)c1cccc(F)c1`, with “inactive”.
Consider `O=C1OC(OC(=O)c2ccccc2Br)C(N2CCOCC2)=C1Cl` (centres undefined), for which the Potency entry is “inactive”.
Under `Cc1noc(C)c1NC(=O)Nc1ccc2c(c1)C(=O)N([C@H](C)CO)C[C@H](C)[C@@H](CN(C)C(=O)Nc1ccc(C(F)(F)F)cc1)O2` stands “inactive”.
Then `CCN(CC)S(=O)(=O)c1ccc(C)c(NC(=O)COc2ccc(Br)cc2Cl)c1`, with “inactive”; and `Cc1cnc(CN(C)C(=O)CC2C(=O)NCCN2Cc2cccc(F)c2F)[nH]1` (centres undefined), with “inactive”.
With `Cn1c(=NC(=O)c2ccc3c(c2)OCCO3)sc2cc(S(C)(=O)=O)ccc21`, the Potency entry is “inactive”.
For `O=C(/C=C/c1ccc(F)cc1)Nc1cccc(S(=O)(=O)Nc2cccc(C(F)(F)F)c2)c1`, the Potency is 14.6 µM (active).
Turning to `CN(C)CCNC(=O)c1ccc(Cl)c2cc3ccccc3nc12`, the Potency is 0.164 µM (active).
As to `CC1(Oc2ccccc2-c2ccno2)CCN(Cc2ccc(-c3ccccc3)o2)C1` (centres undefined), the Potency was 25.9 µM (active).
Then `Cc1cc(-c2nnc(SCC(=O)Nc3ccc(F)cc3)n2N)n[nH]1`, with “inactive”; and `CC(C)(O)C#Cc1ccc(CNC[C@H]2O[C@@H](n3cnc4c(=O)[nH]c(N)nc43)[C@H](O)[C@@H]2O)s1`, with “inactive”.
Then `Cn1cccc1-c1nc2ccccc2n1C`, with “inactive”; and `CCCc1cc(=O)n2[nH]c(NCc3ccc(CC)cc3)nc2n1`, with “inactive”.
Then `Cc1oc2ccc(O)c(CN3CCC(C)CC3)c2c1C(=O)Nc1ccccc1`, with 14.6 µM (active).
Consider `CCOC(=O)c1ccccc1NC(=O)c1sc2nc(-c3ccc(F)cc3)cn2c1C`, for which the Potency result is “inactive”.
Then `COc1ccc(/C=C(\C#N)c2c[nH]c3ccccc23)cc1`, with 1.16 µM (active).
On to `COCCCNC(=O)C1CCN(c2ccc(N3CCOCC3)nn2)CC1`, for which the Potency entry was “inactive”.
Turning to `CCCCN(C(=O)c1nn(C)c(=O)c2ccccc12)c1c(N)n(CCC)c(=O)[nH]c1=O`, the Potency entry was “inactive”.
With `Cc1ccc(S(=O)(=O)N2CCCC2CO)cc1` (centres undefined), the Potency result is “inactive”.
As to `Cc1cc(Br)cn2c(Cc3ccccc3C(F)(F)F)c(C3CCCCC3)nc12`, the Potency result is “inactive”.
On to `CC(C)Cc1nnc(NC(=O)CN2C(=O)NC3(CCCCC3)C2=O)s1`, for which the Potency result is “inactive”.
Under `COc1ccc(CCNC(=O)CCC(=O)NC2CCCCC2)cc1OC` stands “inactive”; under `COc1ccc(S(=O)(=O)N2CCN(CC(=O)N3CCNC3=O)CC2)cc1OC`, “inactive”.
Then `CCC(C)C1(C2CCCC2)NC(=O)NC1=O` (centres undefined), with “inactive”; and `CCc1cc(C(=O)Nc2nnc(C3CC3)s2)sc1C`, with “inactive”; and `CN(CC(=O)Nc1ccccc1F)S(=O)(=O)c1ccc2c(c1)c(=O)n(C)c(=O)n2C`, with “inactive”.
As to `COC(=O)CSC1=C(C#N)C(c2ccccc2OC)C(C(=O)OC)C(=O)N1` (centres undefined), the Potency entry was “inactive”.
Then `O=C(/C=C/c1cn(CC(O)CN2CCc3ccccc32)c2ccccc12)c1ccc(Br)cc1` (centres undefined), with 18.4 µM (active).
On to `COCC(=O)Nc1c(C(=O)N2CCCC2)oc2ccccc12`, for which the Potency entry was “inactive”.
For the compound `CC1(C)CC(=O)C=C(c2ccccc2CO)C1=O`, the Potency entry was “inactive”.
Then `CC(Cc1ccccc1)C(=O)N(C)Cc1ccccc1` (centres undefined), with “inactive”; and `Cc1nn(-c2ccc(F)cc2)c(Cl)c1/C=C(/CCC(=O)O)c1nc2ccccc2s1`, with “inactive”; and `CCCc1nc2c([nH]1)C(c1cccnc1)C(C#N)=C(N)O2` (centres undefined), with “inactive”.
Then `COc1cccc(NC(=O)CN(C)C(=O)c2cc(C3CC3)nn2-c2ccccc2)c1`, with “inactive”; and `CCn1c(SCC(=O)NC2CC2)nnc1-c1ccccn1`, with “inactive”; and `Cc1ccc(Nc2nc(N3CCOCC3)nc(N3CCOCC3)n2)cc1Cl`, with 23.1 µM (active).
Then `Cc1nc2ccc(NC(=S)N3CCC(C)CC3)cc2nc1C`, with “inactive”.

For the origin of these results see PubChem BioAssay AID686979 (National Center for Advancing Translational Sciences (NCATS), 2013).
